# From PubChem BioAssay (NCATS)
# Inconclusive results are not listed. Active and inactive are the calls of the source. Unless noted, calls follow the shape of the dose curve; as a rule, active = well fitted curve in the direction sought with a large enough effect; inconclusive = small, poorly fitted or top-dose-only effect, or another doubt; inactive = no such curve, though single readings can be large; an effect the other way counts as inactive or inconclusive.
# What was measured:
# [1] = molecular target: Vitamin D3 receptor (Homo sapiens) (UniProt P11473); assay: qHTS assay for small molecule agonists of vitamin D receptor signaling (AID 588543; calls by dose curve; also: potency is read from the fitted curve at half-maximal effect;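 as to activation: 0% = DMSO basal and 100% = reference agonist control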)
# How it was run: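 Reporter cells (HEK293T, VDR-UAS-bla) were seeded in medium with 2% charcoal-stripped serum and incubated 5 h, then compounds in concentration series were added for 16 h at 37 °C. Stimulation was scaled between DMSO basal and 50 nM 1α,25-dihydroxyvitamin D3.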
# [2] = molecular target: Thyroid hormone receptor beta (Homo sapiens) (UniProt P10828); assay: qHTS assay for small molecule agonists of thyroid hormone receptor beta signaling (AID 588545; calls by dose curve; also: potency is read from the fitted curve at half-maximal effect)
# How it was run: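 In this cell-based screen, titrated compounds act on HEK 293 cells held in medium with 2% charcoal/dextran FBS, NEAA and pyruvate for 18 hrs at 37 C. Responses are expressed relative to T3 (10 nM) as 100% and basal DMSO as 0%.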
# [3] = qHTS assay for small molecule activators of the p53 signaling pathway (AID 651743; active = well fitted activation curve with a large enough effect in the signal ratio, not every such curve was filed as active; the % refers to the signal ratio; also: potency is read from the fitted curve at half-maximal effect; as to activation: % of control where 0% means no effect); details: HCT-116 p53RE-bla, beta-lactamase FRET ratio, 16 h; activation: stronger effect = higher value
# How it was run: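 Following 16 hours of compound exposure at 37 C, HCT-116 cells bearing the p53RE-bla reporter were loaded with LiveBLAzer B/G FRET substrate for 2 hours at room temperature and fluorescence intensity was recorded.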
# [4] = qHTS assay for small molecule activators of the nuclear factor-kappa B (NF-kB) signaling pathway (AID 651749; active = well fitted activation curve with a large enough effect in the signal ratio; the % refers to the signal ratio; also: potency is read from the fitted curve at half-maximal effect; as to activation: % of control where 0% means no effect); details: NF-kB-bla ME-180 cells, beta-lactamase FRET ratio, 16 h; activation: stronger effect = higher value
# How it was run: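 In this qHTS format, compounds acting as activators increase NF-kB-driven beta-lactamase in ME-180 cells, measured as disrupted FRET after 16 hr exposure at 37C and 5% CO2.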
# [5] = molecular target: Peroxisome proliferator-activated receptor alpha (Homo sapiens) (UniProt Q07869); assay: qHTS assay for small molecule agonists of the peroxisome proliferator-activated receptor alpha (PPARalpha) signaling pathway (AID 651778); details: PathHunter PPARalpha complementation, chemiluminescence, 6 h; stronger effect = higher value; also: % of control where 0% means no effect
# How it was run: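 Enzyme-fragment complementation assay in which ligand-bound PPARalpha translocates and forms an active enzyme that generates chemiluminescence. Cells were plated overnight, exposed to compound for 6 hr at 37 C, and then given detection reagent for 60 min at room temperature.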
# [6] = qHTS assay for small molecule agonists of the antioxidant response element (ARE) signaling pathway measured by Nrf2-dependant transcriptional activity - cell viability counter screen (AID 720653; active = well fitted curve in the direction sought with a large enough effect in the repeat runs; an effect the other way counts as inactive or inconclusive; also: % is scaled to controls: 0 for no effect and ±100 for the full control effect); details: ARE-bla HepG2 viability, CellTiter-Glo ATP luminescence, 16 h; max response: stronger effect = lower value
# How it was run: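 ARE-bla HepG2 cells treated with compounds for 16 h at 37C; this counter screen measures viability as intracellular ATP by CellTiter-Glo luminescence after 30 min at room temperature.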
# [7] = qHTS assay for cell viability of the p53RE-bla HCT-116 cell line (AID 743292); also: % is scaled to controls: 0 for no effect and ±100 for the full control effect; nearly all actives have a fitted effect of over 55% in size
# How it was run: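 Quantitative high-throughput format: compounds in DMSO were pinned onto p53RE-bla HCT-116 cells (4,000/well) and incubated 16 h at 37 C. Total intracellular ATP, read by CellTiter-Glo luminescence, reflects viable cell number.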
# [8] = molecular target: Nuclear receptor subfamily 1 group I member 2 (Rattus norvegicus) (UniProt Q9R1A7); assay: qHTS assay for small molecule activators of the rat pregnane X receptor (rPXR) signaling pathway (AID 651751; call rule not given here; also: 0% is about no effect); details: rPXR reporter cells, luciferase (One-Glo), 24 h
# [9] = qHTS assay for small molecule activators of the human pregnane X receptor (PXR) signaling pathway (AID 720659; call rule not given here; also: 0% is about no effect)
# NIH3T3 = assay: qHTS assay to identify novel small-molecules to repurpose for Merkel cell carcinoma treatment (AID 1296009); details: MCC and control cell lines, CellTiter-Glo viability, 72 h; at 44.8 µM (top of the series) unless noted; also: nearly all actives have a fitted effect of over 60% in size
# How it was run: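 Dose-response viability screen; 72 hr exposure at 37 degree celsius; CellTiter-Glo added, 10 min room temperature, luminescence read; RLUs scaled between no-cell and DMSO wells.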
# [10] = Primary qHTS for Huh7 cytotoxicity: counterscreen for inhibitors of MERS-S pseudotyped particle cell entry (AID 1479147; calls by dose curve); details: outcome: dose series up to 57.1 µM unless noted
# [11] = Primary qHTS for Vero E6 cytotoxicity: counterscreen for inhibitors of SARS-S pseudo-typed particle cell entry (AID 1479150; calls by dose curve); details: outcome: dose series up to 57.1 µM unless noted
# [12] = Vero cells viability qHTS for Zika virus inhibitors (AID 1347167); also: potency is read from the fitted curve at half-maximal effect
# How it was run: (§1)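 qHTS titration; 24-48 h compound exposure, 37 degrees C/5% CO2; DMEM, 4% FBS; CellTiter Glo ATP luminescence.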
# [13] = HepG2 cells viability qHTS for Zika virus inhibitors (AID 1347168); also: potency is read from the fitted curve at half-maximal effect
# How it was run: as §1
# [14] = molecular target: Catechol O-methyltransferase (Homo sapiens) (UniProt P21964); assay: Confirmatory Screen for Target Class Profiling of Small Molecule Inhibitors of Methyltransferases (AID 1745852); details: MTase-Glo luminescence, SAH detection, recombinant enzyme; measured here: COMT max response; stronger effect = lower value; as to activity change, negative = inhibition: % is scaled to controls: 0 for no effect and ±100 for the full control effect
# [15] = molecular target: Guanidinoacetate N-methyltransferase (Homo sapiens) (UniProt Q14353); assay: as above; details: activity change, negative = inhibition: at 57.3 µM (top of the series) unless noted
# [16] = molecular target: Nicotinamide N-methyltransferase (Homo sapiens) (UniProt P40261); assay: as above; details: MTase-Glo luminescence, SAH detection, recombinant enzyme; measured here: NNMT max response; stronger effect = lower value
# [17] = molecular target: Phenylethanolamine N-methyltransferase (Homo sapiens) (UniProt P11086); assay: as above; details: MTase-Glo luminescence, SAH detection, recombinant enzyme; measured here: PNMT max response; stronger effect = lower value
# [18] = qHTS for Inhibitors of the Functional Ribonucleoprotein Complex (vRNP) of Lassa (LASV) Arenavirus: LASV Primary Screen - GLuc reporter signal (AID 1347082; calls by dose curve; tested in HEK293 reporter line; also: potency is read from the fitted curve at half-maximal effect; nearly all actives have a fitted effect of over 60% in size)
# [19] = Primary qHTS for inhibitors of MERS-S pseudo-typed particle cell entry (AID 1479149; calls by dose curve; also: nearly all actives have a fitted effect of over 60% in size)
# Chain of Catechol O-methyltransferase (Homo sapiens) (P21964 whole entry, looked up): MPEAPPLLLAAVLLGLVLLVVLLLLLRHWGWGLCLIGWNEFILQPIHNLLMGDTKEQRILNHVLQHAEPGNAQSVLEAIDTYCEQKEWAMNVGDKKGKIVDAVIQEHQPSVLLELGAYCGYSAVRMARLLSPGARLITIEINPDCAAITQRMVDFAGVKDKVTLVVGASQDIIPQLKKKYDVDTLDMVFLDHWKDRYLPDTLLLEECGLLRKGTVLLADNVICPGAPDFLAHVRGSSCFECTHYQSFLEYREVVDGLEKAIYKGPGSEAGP
# Chain of Nuclear receptor subfamily 1 group I member 2 (Rattus norvegicus) (Q9R1A7 whole entry, looked up): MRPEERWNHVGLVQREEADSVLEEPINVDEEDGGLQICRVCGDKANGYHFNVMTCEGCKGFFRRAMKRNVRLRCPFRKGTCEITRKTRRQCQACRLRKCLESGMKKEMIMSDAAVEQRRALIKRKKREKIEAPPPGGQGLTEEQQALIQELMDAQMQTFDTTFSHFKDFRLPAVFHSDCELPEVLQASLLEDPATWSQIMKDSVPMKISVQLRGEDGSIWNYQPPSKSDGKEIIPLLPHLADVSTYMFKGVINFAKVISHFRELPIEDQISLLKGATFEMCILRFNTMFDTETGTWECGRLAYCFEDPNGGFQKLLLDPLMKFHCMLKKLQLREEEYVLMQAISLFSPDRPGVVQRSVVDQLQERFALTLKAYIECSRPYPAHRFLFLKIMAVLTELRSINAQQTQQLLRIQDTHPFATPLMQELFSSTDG
# Chain of Peroxisome proliferator-activated receptor alpha (Homo sapiens) (Q07869 whole entry, looked up, the tested form may be a part): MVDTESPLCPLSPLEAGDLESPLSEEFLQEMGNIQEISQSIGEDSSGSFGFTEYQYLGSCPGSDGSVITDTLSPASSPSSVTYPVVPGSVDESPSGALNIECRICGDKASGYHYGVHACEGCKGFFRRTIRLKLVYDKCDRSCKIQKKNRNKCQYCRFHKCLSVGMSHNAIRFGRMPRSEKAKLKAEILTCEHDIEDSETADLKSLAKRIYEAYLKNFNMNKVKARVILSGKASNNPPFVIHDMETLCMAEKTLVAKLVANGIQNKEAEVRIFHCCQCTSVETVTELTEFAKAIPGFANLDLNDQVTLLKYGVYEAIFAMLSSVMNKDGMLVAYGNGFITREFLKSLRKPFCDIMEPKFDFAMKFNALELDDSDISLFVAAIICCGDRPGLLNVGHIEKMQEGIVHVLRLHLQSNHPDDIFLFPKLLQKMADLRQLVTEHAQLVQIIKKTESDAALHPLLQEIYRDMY
# Chain of Nicotinamide N-methyltransferase (Homo sapiens) (P40261 whole entry, looked up): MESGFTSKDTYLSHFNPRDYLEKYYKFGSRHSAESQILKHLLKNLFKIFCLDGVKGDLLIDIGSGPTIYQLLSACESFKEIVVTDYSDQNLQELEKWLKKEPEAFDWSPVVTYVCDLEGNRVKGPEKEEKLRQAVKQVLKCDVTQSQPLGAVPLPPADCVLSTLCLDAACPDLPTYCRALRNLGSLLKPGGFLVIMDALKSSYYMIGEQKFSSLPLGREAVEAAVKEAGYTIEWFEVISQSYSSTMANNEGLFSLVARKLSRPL
# Chain of Phenylethanolamine N-methyltransferase (Homo sapiens) (P11086 whole entry, looked up): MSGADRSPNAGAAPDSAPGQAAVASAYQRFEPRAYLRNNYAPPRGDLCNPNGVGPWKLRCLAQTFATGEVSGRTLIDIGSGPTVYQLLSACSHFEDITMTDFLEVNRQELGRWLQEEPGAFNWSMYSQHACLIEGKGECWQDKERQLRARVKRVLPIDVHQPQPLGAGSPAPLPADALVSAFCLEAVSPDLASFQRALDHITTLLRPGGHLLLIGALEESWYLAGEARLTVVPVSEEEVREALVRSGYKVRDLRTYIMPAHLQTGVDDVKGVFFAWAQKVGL
# Chain of Thyroid hormone receptor beta (Homo sapiens) (P10828 whole entry, looked up): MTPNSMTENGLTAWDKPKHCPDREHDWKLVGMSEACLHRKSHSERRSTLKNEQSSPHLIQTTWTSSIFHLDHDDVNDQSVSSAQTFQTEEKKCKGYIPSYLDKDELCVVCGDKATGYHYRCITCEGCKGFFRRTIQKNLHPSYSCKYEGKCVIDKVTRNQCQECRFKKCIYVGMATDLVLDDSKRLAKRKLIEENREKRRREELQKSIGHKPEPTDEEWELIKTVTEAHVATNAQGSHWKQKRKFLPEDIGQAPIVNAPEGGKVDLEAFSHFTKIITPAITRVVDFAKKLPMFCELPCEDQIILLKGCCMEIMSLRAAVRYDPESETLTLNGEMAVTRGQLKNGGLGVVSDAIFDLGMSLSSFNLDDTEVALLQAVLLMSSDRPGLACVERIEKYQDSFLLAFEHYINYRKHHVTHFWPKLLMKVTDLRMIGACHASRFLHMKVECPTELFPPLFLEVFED
# Chain of Vitamin D3 receptor (Homo sapiens) (P11473 whole entry, looked up): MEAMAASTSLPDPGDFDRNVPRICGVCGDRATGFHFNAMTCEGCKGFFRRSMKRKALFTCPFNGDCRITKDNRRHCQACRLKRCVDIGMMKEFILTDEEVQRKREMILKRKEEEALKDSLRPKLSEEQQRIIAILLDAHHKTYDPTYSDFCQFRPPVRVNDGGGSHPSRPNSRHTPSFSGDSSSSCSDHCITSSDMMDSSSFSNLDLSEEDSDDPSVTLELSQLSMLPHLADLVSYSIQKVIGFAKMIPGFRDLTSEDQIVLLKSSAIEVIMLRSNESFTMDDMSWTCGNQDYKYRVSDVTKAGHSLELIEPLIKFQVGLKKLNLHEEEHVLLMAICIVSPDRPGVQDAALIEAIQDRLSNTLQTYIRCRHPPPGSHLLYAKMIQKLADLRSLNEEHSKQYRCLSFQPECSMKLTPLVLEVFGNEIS
structure (smiles),measurement,setting,value
C[C@@H]1Cc2c(Cl)cc(C(=O)N[C@@H](Cc3ccccc3)C(=O)O)c(O)c2C(=O)O1,Potency,[1],44.7 µM (active)
same,Potency,[2],44.7 µM (active)
same,Potency,[3],0.891 µM (active)
same,Potency,[4],44.7 µM (active)
same,max response,[5],-0.744% (inactive)
same,max response,[6],9.38% (inactive)
same,outcome,[7],inactive
same,max response,[8],-12% (inactive)
same,outcome,[9],inactive
C[C@]12CC[C@H](OC3OC(CO)C(O)C(O)C3OC3OC(CO)C(O)C(O)C3O)C[C@@H]1CC[C@@H]1C2CC[C@]2(C)[C@@H](C3=CC(=O)OC3)CC[C@]12O (stereo partly drawn),outcome,NIH3T3,inactive [at 17.4 µM]
Cc1ncc(OC[C@@]2(c3cccc(F)c3)C[C@H]2C(=O)Nc2ccc(F)cn2)c(C)n1,outcome,NIH3T3,inactive
C/C=C(\C)C(=O)O[C@@H]1[C@@H](C)[C@]2(O)C3C=C(C)C(=O)[C@@]3(O)CC(CO)=C[C@H]2C2C(C)(C)[C@@]21OC(=O)C(C)CC (stereo partly drawn),outcome,NIH3T3,inactive [at 17.4 µM]
Cc1ccc(-n2nccn2)c(C(=O)N2CCN(c3nc4cc(Cl)ccc4o3)CCC2C)c1 (stereo not drawn),outcome,NIH3T3,inactive
COc1ccc(C(C)(C)C)cc1CN[C@H]1C2CCN(CC2)[C@H]1C(c1ccccc1)c1ccccc1,outcome,[10],inactive
same,outcome,[11],inactive
CC(C)=CCC[C@]1(C)C=Cc2c(O)c3c(c(CC=C(C)C)c2O1)O[C@]12C(=C[C@@H]4CC1C(C)(C)O[C@@]2(C/C=C(/C)C(=O)O)C4=O)C3=O,Potency,[12],8.29 µM (active)
same,Potency,[13],2.94 µM (active)
CC(C)OC(=O)c1ccnc2cc(C(OCCN3CCCCC3)c3ccccc3Cl)sc12 (stereo not drawn),activity,[14],3.41%
same,"activity change, negative = inhibition",[15],8.86%
same,activity,[16],-30.3%
same,activity,[17],-6.38%
CCOC(=O)c1ccnc2cc(C(OCCN3CCCCC3)c3ccccc3Cl)sc12 (stereo not drawn),activity,[14],-1.68%
same,"activity change, negative = inhibition",[15],9.58%
same,activity,[16],-18.4%
same,activity,[17],-4.81%
O=C1Nc2ccc3ncsc3c2/C1=C/c1cnc[nH]1,activity,[14],-10.3%
same,"activity change, negative = inhibition",[15],-5.42%
same,activity,[16],-8.72%
same,activity,[17],-10%
C[C@]12CC[C@H](O[C@@H]3O[C@H](CO)[C@@H](O)[C@H](O)[C@H]3O)CC1CC[C@@H]1C2CC[C@]2(C)[C@@H](C3=CC(=O)OC3)CC[C@]12O (stereo partly drawn),outcome,NIH3T3,inactive [at 17.4 µM]
CC(=O)O[C@H]1C[C@H](O[C@H]2[C@@H](O)C[C@H](O[C@H]3[C@@H](O)C[C@H](OC4CC[C@@]5(C)C(CC[C@@H]6[C@@H]5CC[C@]5(C)[C@@H](C7=CC(=O)OC7)[C@@H](O)C[C@]65O)C4)O[C@@H]3C)O[C@@H]2C)O[C@H](C)[C@H]1O[C@@H]1O[C@H](CO)[C@@H](O)[C@H](O)[C@H]1O (stereo partly drawn),Potency,[18],0.794 µM (active)
O=Cc1ccccc1,Potency,[1],inactive
same,activation,[3],-1.08% (inactive)
same,max response,[5],-3.46% (inactive)
same,max response,[6],-5.51% (inactive)
same,outcome,[7],inactive
same,max response,[8],2.23% (inactive)
same,outcome,[9],inactive
OCCN(CCO)CCO,Potency,[2],inactive
same,activation,[4],-1.09% (inactive)
same,max response,[5],-0.143% (inactive)
same,max response,[6],-4.95% (inactive)
same,outcome,[7],inactive
same,outcome,[10],inactive
same,Potency,[19],inactive
same,outcome,[11],inactive
same,max response,[8],-1.5% (inactive)
same,outcome,[9],inactive
